MITF TRPM1 HTS: activators of MITF-driven TRPM1 promoter reporter, primary screen, cell-based, SK-MEL-5, luciferase, single point; actives 0.75% (n = 300,000); SK-MEL-5 TRPM1-promoter luciferase, 24 h; % of positive control, neutral wells = 0; activation, % at 12.5 µM;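 active = mean activation of at least 80% with every replicate also reaching 80%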;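 also: 0% = neutral control wells and 100% = parthenolide positive control wells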
Wnt act: Wnt/beta-catenin pathway activators, primary screen, cell-based, plate reader, single point | Wnt/beta-catenin reporter cell assay, activator | activation, % at 9.35 µM | actives 1.2% (n = 300,000) | AID 743398, 2014; in the data active = activation above about 30%, passing the limit was not always enough;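 also: 0% = neutral control wells and 100% = positive control wells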
esBAF inh: Bmi1 luciferase reporter increase in mESCs, primary screen, esBAF inhibitor project, mouse ES cells, Bmi1 luciferase knock-in, single point; 24 h; 100% = twice the neutral-well signal; reporter increase, % at 12.5 µM; actives 2% (n = 350,000); in the data active = activation above about 40%;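 also: 0% = median of the plate's neutral control wells and 100% = double that signal; a rise in the Bmi1 reporter signal indicates esBAF inhibition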
FXN GAA850 act: FXN promoter activators, primary screen, cell-based, luciferase luminescence, HEK293 lucGAA850; HEK293 lucGAA850 FXN promoter luciferase reporter, 24 h; percent of 10 µM SAHA response; activation, % at 6 µM; actives 0.56% (n = 360,000); AID 540364, 2011;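 active = activation above the average of all compounds screened plus 3 SD, cutoff fixed separately per campaign, cut at about 7.5% in these data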;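 also: 0% = DMSO wells and 100% = 10 µM SAHA wells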
C2C12 statin: suppressors of statin myotoxicity in C2C12 myotubes, primary screen, cell-based, single point, plate reader. C2C12 myotubes + simvastatin, ATP luminescence, 48 h; scaled: DMSO 0, geranylgeraniol control 100. rescue of ATP level, % at 7.49 µM. actives 0.78% (n = 330,000). AID 602340, 2012;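 active = mean ATP rescue above about 67%, or every replicate alone reaching that limit, limit read from the data, passing the limit was not always enough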;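 also: myotubes were challenged with 10 µM simvastatin during compound exposure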
The depositor's hits bear a star; ? = inconclusive; nt = not tested or not shown. This is a sample that favours compounds with a hit; in the whole collection about 3.3% have one here.

SMILES	MITF TRPM1 HTS	Wnt act	esBAF inh	FXN GAA850 act	C2C12 statin
C[C@H]1CN([C@@H](C)CO)C(=O)c2cc(NC(=O)Nc3ccc(C(F)(F)F)cc3)ccc2O[C@H]1CN(C)C(=O)Nc1ccccc1	nt	nt	-8	nt	-2
N#Cc1ccccc1CSc1nc(N2CCCCC2)nc(N2CCCCC2)n1	nt	-1	-6	4	117*
COc1ccc(S(=O)(=O)Nc2ccc3c(c2)CC(=O)N([C@H](C)CO)C[C@H](C)[C@H](CN(C)Cc2ccc(Cl)c(Cl)c2)O3)cc1	nt	nt	4	nt	-9
COc1cc2oc3ccccc3c(=O)c2cc1OC	46	nt	6	6	1
c1ccc(-n2ncc3c(NC4CCCCCC4)ncnc32)cc1	nt	24	55*	2	-64
C[C@H](CO)N1C[C@H](C)[C@H](CN(C)C(=O)Nc2ccc(C(F)(F)F)cc2)Oc2ccc(NC(=O)Cc3cn(C)c4ccccc34)cc2C1=O	nt	nt	1	nt	nt
O=C(COc1ccccc1Cl)Nc1ccc(Cl)cn1	nt	52*	30	4	4
CC(C)C#Cc1cnc2c(c1)C(=O)N([C@H](C)CO)C[C@H](C)[C@H](CN(C)C(=O)Nc1ccccc1F)O2	nt	nt	1	nt	-4
Cc1ccc(N2CCN(/N=C/c3ccccc3[N+](=O)[O-])CC2)cc1	14	11	15	-1	-2
O=C(COC(=O)c1ccccc1)c1ccc(Br)cc1	54	11	61*	6	18
CO[C@@H]1CN(C)C(=O)c2cc(NC(=O)c3ccccc3F)ccc2OC[C@H](C)N(CC2CCOCC2)C[C@@H]1C	nt	nt	5	nt	-13
Cc1cc(C)n(CC(O)COc2ccc(Cl)cc2Cl)n1 (stereo not given)	nt	5	52*	2	1
CCC(C)C(=O)Nc1nnc(-c2cccs2)s1 (stereo not given)	nt	34*	?	5	nt
c1ccc(-c2nc(-c3cccnc3)cs2)cc1	35	11	52*	2	-4
Cc1noc(C)c1S(=O)(=O)Nc1ccc2c(c1)CC(=O)N([C@@H](C)CO)C[C@@H](C)[C@H](CN(C)CC1CC1)O2	nt	nt	-1	nt	-14
COc1ccccc1C1CCN(C(=O)c2ccccc2)CC1	4	-2	7	-1	1
CCC(=O)N1C[C@@H](C)[C@@H](OC)CN(C)C(=O)c2cc(NS(=O)(=O)CC)ccc2OC[C@@H]1C	nt	nt	-6	nt	5
Cc1noc(C)c1NC(=O)Nc1ccc2c(c1)C(=O)N([C@@H](C)CO)C[C@@H](C)[C@@H](CN(C)Cc1ccc(Cl)c(Cl)c1)OCCCC[C@@H](C)O2	nt	nt	1	nt	nt
CCNC(=O)C[C@H]1CC[C@H]2[C@H](COc3ccc(NC(=O)c4ccccc4Cl)cc3C(=O)N2C)O1	nt	nt	-2	nt	6
Cc1ccccc1C(=O)O/N=C(\N)Cc1cccs1	94*	17	53*	4	-6
CCOC(=O)/C=c1\s/c(=C\c2ccc3c(c2)OCCO3)c(=O)n1CC(=O)NCC1CCCO1 (stereo not given)	3	nt	4	0	110*
C[C@H](CO)N1C[C@H](C)[C@@H](CN(C)Cc2ccc3c(c2)OCO3)Oc2ccc(NS(=O)(=O)c3ccc(F)cc3)cc2CC1=O	nt	nt	7	nt	150*
CC(C)NC(=O)c1cc(-c2ccc(Br)cc2)on1	111*	nt	32	4	-16
C[C@@H]1CN([C@@H](C)CO)C(=O)Cc2cc(N(C)C)ccc2O[C@H]1CN(C)S(=O)(=O)c1cccs1	nt	nt	-6	nt	-1
C[C@@H]1CN([C@@H](C)CO)C(=O)c2cc(/C=C/c3ccccc3)cnc2O[C@@H]1CN(C)Cc1ccc2c(c1)OCO2	nt	nt	-2	nt	35
SMILES	MITF TRPM1 HTS	Wnt act	esBAF inh	FXN GAA850 act	C2C12 statin
C[C@@H]1CN([C@@H](C)CO)C(=O)c2cccc(NS(=O)(=O)c3cn(C)cn3)c2O[C@H]1CN(C)Cc1ccncc1	nt	nt	-5	nt	4
Cc1nn(C)c(=O)n1-c1ccc(Oc2ccccc2)cc1	5	nt	5	-2	1
CCOc1ccc(/C=N/N(C)c2ccccc2)cc1OC	109*	nt	86*	6	-77
Cc1ccc2cc(CCNC(=O)c3cccs3)c(=O)[nH]c2c1C	nt	19	59*	4	9
CC1(C)OC(=O)N(c2ccccc2)C12C=Cc1c(ccc3ccccc13)O2 (stereo not given)	-8	-7	-29	2	1
COc1ccc(-n2nc([N+](=O)[O-])c(=NCc3ccco3)n2O)cc1	15	43*	-1	4	7
CCCn1cnc2c(SCc3ccccc3F)nc(N)nc21	61	-1	53*	2	-1
